# USP17 inh: inhibitors of human USP17 deubiquitinase; purified USP17, Ub-rhodamine cleavage fluorescence, 3 h; inhibition, % at 50 µM; Ubiquitin carboxyl-terminal hydrolase 17-like protein 5 (Homo sapiens), A8MUK1; actives 6.5% (n = 47,000); AID 1645855, 2021
# USP30 inh: inhibitors of human USP30 deubiquitinase | Ubiquitin carboxyl-terminal hydrolase 30 (Homo sapiens), Q70CQ3 | inhibition, % at 25 µM | purified USP30, Ub-rhodamine cleavage fluorescence | actives 5.3% (n = 47,000) | AID 1645860, 2021
# OTUD3 inh: inhibitors of human OTUD3 deubiquitinase; OTU domain-containing protein 3 (Homo sapiens), Q5T2D3; purified OTUD3, Ub-rhodamine fluorescence, 2 h; inhibition, % at 25 µM; actives 0.7% (n = 47,000)
# Target sequence (Q5T2D3 whole entry, looked up, the tested form may be a part): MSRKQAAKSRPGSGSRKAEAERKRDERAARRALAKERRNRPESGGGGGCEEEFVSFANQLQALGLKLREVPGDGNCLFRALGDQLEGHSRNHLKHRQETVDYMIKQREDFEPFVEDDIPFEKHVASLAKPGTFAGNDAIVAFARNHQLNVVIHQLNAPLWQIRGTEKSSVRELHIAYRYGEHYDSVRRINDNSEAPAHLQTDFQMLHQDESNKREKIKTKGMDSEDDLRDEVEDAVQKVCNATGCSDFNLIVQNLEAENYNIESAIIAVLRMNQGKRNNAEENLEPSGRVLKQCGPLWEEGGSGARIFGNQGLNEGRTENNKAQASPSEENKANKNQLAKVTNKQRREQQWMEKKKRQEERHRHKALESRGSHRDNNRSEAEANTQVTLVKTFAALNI
# USP28 block: inhibitors of human USP28 deubiquitinase; inhibition, % at 25 µM; Ubiquitin carboxyl-terminal hydrolase 28 (Homo sapiens), Q96RU2; purified USP28, Ub-rhodamine cleavage fluorescence, 30 min; AID 1645857, 2021; actives 3% (n = 47,000)
# The depositor's hits bear a star; nt = not tested or not shown. Sampled rows, rich in hits. Any-hit rate of the full collection: about 12%. Cut-off read from the data, not from the text of the source: active = inhibition above about 30%; inactive = the rest.
SMILES,USP17 inh,USP30 inh,OTUD3 inh,USP28 block
COc1ccc(-c2nc3c4c(ncn3n2)Oc2c(c(C)nn2-c2ccccc2)C4c2ccc(OC)c(OC)c2)cc1 (centres undefined),15.4,-2.7,0.7,-6.0
Cc1noc2nc(C)n(CC(=O)NCC(C)c3ccccc3)c(=O)c12 (centres undefined),3.3,-2.7,3.9,0.6
Cc1cc(-c2cnc(NC3CCCC3)nc2[C@H]2CCCO2)on1,-6.9,nt,-9.5,nt
Cc1ccc(C(=O)N2c3ncnn3C(c3ccccc3)CC2c2ccccc2)cc1 (centres undefined),14.6,32.4*,8.0,13.4
Cc1ccc(NCc2cc(=O)n3cc(C)ccc3n2)c(C)c1,-3.1,-113.0,-11.6,-11.9
CCCc1nc2sc3c(NCCc4ccc(OC)c(OC)c4)ncnc3c2c2c1CCC2,-23.1,-46.4,-28.0,67.1*
O=C(Nc1cccn(Cc2c(Cl)cccc2Cl)c1=O)c1ccccc1[N+](=O)[O-],8.7,46.3*,14.9,80.8*
COc1cc2c(cc1NC(=O)c1ccc(-n3cnnn3)cc1)oc1ccccc12,52.6*,-5.9,-12.0,-6.2
COc1cccc(CNS(=O)(=O)c2ccc3[nH]c(=O)[nH]c3c2)c1,7.9,-4.3,17.8,18.3
Cc1cc(NS(=O)(=O)c2ccc(NC(=O)c3ccc(S(=O)(=O)N(C)C)cc3)cc2)nc(C)n1,5.0,-4.4,0.1,-2.6
O=C(Nc1ccc(-n2ccc(C(F)(F)F)n2)cc1)Nc1ccc2c(c1)CCO2,12.1,32.2*,16.1,40.7*
Cc1cc(=O)oc2cc(OCC(=O)NCc3ccccn3)ccc12,11.9,19.5,8.0,10.6
COc1ccc(-c2noc(CC(=O)Nc3cccc(C#N)c3)n2)cc1,39.4*,17.5,-0.3,0.3
C=C(C)Cn1c(N2CCC(Cc3ccccc3)CC2)nc2c1c(=O)[nH]c(=O)n2C,29.7,36.7*,12.2,8.8
O=C(O)c1ccccc1C(=O)Nc1ccc(SC(C(=O)Nc2ccccc2Cl)c2ccccc2)cc1 (centres undefined),47.4*,4.2,9.1,23.8
Cc1cccc(C(=O)Nc2cccc(SC(C(=O)Nc3ccc(Cl)c(C(=O)O)c3)c3ccccc3)c2)c1 (centres undefined),80.4*,47.4*,20.8,44.3*
O=C(CN(c1ccccc1)S(=O)(=O)c1ccccc1)Oc1cc(Cl)ccc1Cl,20.7,34.2*,10.4,6.2
O=S(=O)(NCc1ccc(F)cc1Cl)c1c[nH]c2ncccc12,1.7,-1.7,-5.8,1.5
Cc1cnc(NC(=O)CNC(=O)c2ccccc2F)s1,-10.7,11.9,13.5,2.8
c1csc(-c2nc(Nc3ccc4c(c3)CCC4)c3ccccc3n2)c1,71.3*,-85.9,-22.9,-40.0
Cc1ccc2[nH]c(=O)c(-c3nc4ccc(C)cn4c3NCc3ccc(F)cc3)cc2c1,75.7*,2.2,9.2,11.8
O=C1CC(C(=O)Nc2ccc3c(c2)OCO3)n2ncc(-c3ccccc3)c2N1 (centres undefined),13.7,0.1,9.1,10.1
c1csc(-c2nc(NC3CCCCC3)c3ccccc3n2)c1,13.3,-3.8,-20.7,-7.4
COc1cc(C)cc2c1C(=O)c1c(cc(O)c(Cl)c1O)C2=O,73.9*,6.8,76.0*,79.8*
COc1cccc(CNC(=O)c2cccc(S(=O)(=O)N3CCc4ccccc43)c2)c1,-10.5,8.5,6.3,9.1
SMILES,USP17 inh,USP30 inh,OTUD3 inh,USP28 block
c1cnc(Nc2cc(CC3CCN(C4CCOC4)CC3)ncn2)cn1 (centres undefined),-0.7,5.3,-2.6,-5.3
CSc1ncccc1C(=O)Nc1ccnn1Cc1ccco1,-0.1,-2.5,13.7,8.4
CC(=O)c1ccc(S(=O)(=O)Nc2ccc(C(=O)O)cc2)cc1,-29.3,-95.0,-5.1,-1.8
O=C(Nc1nnc(-c2cccs2)o1)C(c1ccccc1)c1ccccc1,18.6,44.5*,15.4,14.4
CCN1C(SCc2ccccc2F)=NS(=O)(=O)c2ccccc21,11.3,25.1,8.0,74.2*
CCOC(=O)c1ccc(N(C(=O)Cn2nnc3ccccc32)C(C(=O)NC(C)(C)C)c2cc(OC)c(OC)c(OC)c2)cc1 (centres undefined),30.1*,29.8,15.1,7.6
O=C(c1ccc2c(c1)N(Cc1ccccc1F)C(=O)c1ccccc1S2(=O)=O)N1CCN(C(=O)c2ccco2)CC1,37.6*,28.6,9.4,6.2
O=C(Nc1ccccc1F)NC1(c2nc(-c3cnccn3)no2)CCCCC1,0.8,3.2,5.2,4.7
Cc1cc2ncc(-c3ccsc3)c(N)n2n1,-5.0,-8.1,3.4,-2.1
Clc1cc(-c2nc(-c3cccc(-c4ccn[nH]4)c3)no2)ccn1,40.9*,5.3,-2.2,1.0
O=C(CN1CCCCC1)Nc1nc(-c2ccc3c(c2)CCN3C(=O)C2CC2)cs1,31.1*,14.0,11.3,14.6
Cc1cc2n(n1)[C@@H](C(F)(F)F)C[C@@H](C1CCN(C(=O)Cc3sc(C)nc3C)CC1)N2,-21.5,-7.9,-4.7,-4.6
CNC(=O)c1c2n(c3ncccc13)CCN(S(=O)(=O)c1ccc(-c3ccccc3)cc1)C2,51.9*,-22.2,-1.3,-1.8
Cc1cn2nnc(C(=O)Nc3ccc(OC(F)(F)F)cc3)c2c(=O)[nH]1,50.6*,53.7*,15.3,26.3
O=C(Nc1ccc2c(c1)OCCO2)c1cc(CN2CCOCC2)on1,nt,8.7,-0.2,52.9*
COc1ccc(NC(=O)CSc2ncnc3c2sc2nc(CC(C)C)c4c(c23)CCC4)cc1,8.0,20.7,10.0,21.2
O=C(COc1ncnc2sc3c(c12)CCCC3)Nc1ccc2c(c1)OCO2,10.8,-103.2,-15.5,-21.4
Cc1cccc(O)c1C(=O)OC(C)c1cccc2nc3c(C(=O)O)cc4c(c3nc12)C(C)c1cccc2c1N4c1cccc(C(=O)O)c1N2 (centres undefined),99.6*,101.5*,100.8*,100.4*
Cc1nc(C2CCCN2C(=O)c2nccc3ccccc23)ncc1C(=O)N1CCOCC1 (centres undefined),3.0,3.7,-2.9,-0.3
CCOC(=O)c1ccc(NC(=O)CSc2nnc(CNC(=O)c3cccs3)o2)cc1,49.7*,18.4,4.9,4.4
COc1ccccc1N(CC(=O)NCc1ccc(F)cc1)C(=O)CCC(=O)Nc1ccccn1,3.4,35.2*,1.8,6.7
Cc1sc2ncnc(OCC(=O)c3cc(F)ccc3F)c2c1C,2.1,6.9,-8.8,-4.8
Nc1nccc(/C=C/c2c(Cl)cccc2Cl)n1,31.5*,-7.8,-14.3,10.0
COc1ccc(-c2cccc(C3CCCN(C(=O)c4ccncc4)C3)n2)cc1 (centres undefined),-6.2,0.2,1.4,-2.5
CNc1nc2c(c(=O)n1C)CCN(C(=O)Nc1ccc3ccccc3c1)C2,-7.7,-7.3,-3.9,-7.3
O=C(Nc1ccc(F)cc1)C1CCCN(C(=O)c2cc(-c3ccncc3)n[nH]2)C1 (centres undefined),3.4,11.0,5.5,1.0
Cc1ccc(-n2nc(C(=O)Nc3ccc(C)cn3)c3ncn(C)c(=O)c32)cc1,74.8*,26.4,35.8*,27.0
Cc1ccc(C)c(C2CC(=O)Nc3c2c(C)nn3-c2ccc3nnc(C)n3n2)c1 (centres undefined),0.8,-7.5,-3.8,0.0
CCN1C(=O)Cc2cc(NS(=O)(=O)c3ccc(OC)cc3)ccc21,0.0,21.8,8.6,15.6
O=C(Nc1ccc(Cn2cncn2)cc1)C1CCCCC1,-16.3,-7.9,11.9,-3.4

# Source: PubChem BioAssay (Buhrlage Lab, Dana-Farber Cancer Institute and Novartis Institutes for BioMedical Research (Cambridge, Mass))
